Measurements taken from PubChem BioAssay (Tox21).
Inconclusive results are not listed. Activity calls are given as the source filed them. Unless noted, calls follow the shape of the full dose curve.

Tests used:
[1] = Nuclear factor erythroid 2-related factor 2/antioxidant responsive element (Nrf2/ARE) small molecule agonists: qHTS cell viability counter screen in human keratinocytes (AID 1919968; active = well fitted curve in the direction sought with a large enough effect in the repeat runs; an effect the other way counts as inactive or inconclusive; also: nearly all actives have a fitted effect of over 55% in size)
Outline: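 Fluorescence read-out from CellTiter-Fluor after 1 h at 37 C. Wells held HaCaT-derived ARE-luciferase reporter cells (1,500/well) treated 23 h with DMSO-dissolved compounds. Run in the same wells as the luciferase agonist read.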

[2] = Nuclear factor erythroid 2-related factor 2/antioxidant responsive element (Nrf2/ARE) small molecule agonists: luciferase reporter gene qHTS assay in human keratinocytes (AID 1919969); also: nearly all actives have a fitted effect of over 35% in size; also: potency is read from the fitted curve at half-maximal effect
[3] = target: KiSS-1 receptor (Homo sapiens) (UniProt Q969F8); assay: Human kisspeptin (KISS1R) small molecule agonists, calcium flux assay in KISS1R-HEK293 cells (AID 1920064; active = well fitted curve in the direction sought with a large enough effect in the repeat runs; an effect the other way counts as inactive or inconclusive)
KiSS-1 receptor (Homo sapiens), sequence (Q969F8 whole entry, looked up): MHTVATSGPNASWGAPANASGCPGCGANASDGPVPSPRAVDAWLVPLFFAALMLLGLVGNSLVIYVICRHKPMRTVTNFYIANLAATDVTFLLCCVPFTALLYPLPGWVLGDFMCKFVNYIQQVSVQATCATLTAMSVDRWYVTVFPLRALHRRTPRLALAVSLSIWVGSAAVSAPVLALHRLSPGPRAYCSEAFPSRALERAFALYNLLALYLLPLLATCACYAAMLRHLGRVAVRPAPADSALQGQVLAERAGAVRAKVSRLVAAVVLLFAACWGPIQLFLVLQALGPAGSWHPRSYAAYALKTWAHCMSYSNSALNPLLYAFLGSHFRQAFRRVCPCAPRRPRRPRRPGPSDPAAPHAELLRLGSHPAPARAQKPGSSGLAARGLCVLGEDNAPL
Outline: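 Calcium flux read-out: kinetic fluorescence at Ex/Em=480/540, 1 s intervals over 3 min, after pin-tool compound addition to dye-loaded KISS1R-HEK293 cells. Fifteen concentrations, triplicates.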

[4] = G protein-coupled receptor (GPCR) small molecule agonists, calcium flux assay: HEK293 wild type cell line counter screen (AID 1920065)
Outline: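 Agonist mode; 18 h seeding at 37 C, 1 h dye load at 37 C; compounds pinned from DMSO, ATP as positive control; kinetic fluorescence 480/540 nm, 3 min, 1 s reads; 15 concentrations, triplicate.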

[5] = p53 small molecule agonists, cell-based qHTS assay with human liver microsomes (AID 1963577)
Outline: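 Fluorescence of the beta-lactamase reporter in p53RE-bla cells, detected with LiveBLAzer substrate (2 h, room temperature, dark), served as the read-out after 16 h compound exposure at 37 C with human liver microsomes and NADPH, each 0.5 mg/mL final.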

[6] = p53 small molecule agonists, cell-based qHTS assay with rat liver microsomes (AID 1963578)
Outline: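 Cells carrying a p53 response element–beta-lactamase reporter were plated and rested 5 h, then dosed with compound in DMSO plus rat liver microsomes and NADPH, each at 0.5 mg/mL final. After 16 h at 37 C, LiveBLAzer substrate was added for 2 h.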

[7] = p53 small molecule agonists, cell-based qHTS assay with rat liver microsomes: qHTS cell viability counter screen (AID 1963580); also: nearly all actives have a fitted effect of over 45% in size
Outline: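 Rat liver microsome (0.5 mg/mL final) and NADPH (0.5 mg/mL final) co-incubation with compounds for 16 h at 37 C on HCT-116 p53RE-bla cells; cytotoxicity taken from intracellular ATP luminescence.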

[8] = target: 5-hydroxytryptamine receptor 2A (Homo sapiens) (UniProt P28223); assay: 5-hydroxytryptamine receptor 2A (HTR2A) small molecule agonists, cell-based qHTS assay (AID 1963587); also: nearly all actives have a fitted effect of over 30% in size
5-hydroxytryptamine receptor 2A (Homo sapiens), sequence (P28223 whole entry, looked up): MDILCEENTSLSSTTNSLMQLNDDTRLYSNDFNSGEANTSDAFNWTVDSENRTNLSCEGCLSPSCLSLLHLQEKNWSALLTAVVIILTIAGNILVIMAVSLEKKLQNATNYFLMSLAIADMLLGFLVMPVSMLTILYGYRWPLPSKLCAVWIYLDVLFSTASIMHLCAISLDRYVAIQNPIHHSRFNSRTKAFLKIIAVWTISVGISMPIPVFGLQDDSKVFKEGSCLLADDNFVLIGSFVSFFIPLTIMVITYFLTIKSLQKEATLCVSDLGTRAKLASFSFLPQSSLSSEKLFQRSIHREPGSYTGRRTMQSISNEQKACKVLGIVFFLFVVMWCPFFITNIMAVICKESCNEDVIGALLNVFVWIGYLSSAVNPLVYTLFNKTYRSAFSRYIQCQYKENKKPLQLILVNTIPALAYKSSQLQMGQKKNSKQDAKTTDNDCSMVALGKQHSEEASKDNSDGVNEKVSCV
Outline: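 Kinetic calcium-flux fluorescence (2 min, 1 sec intervals) after compound addition in agonist mode. HTR2A-CHO cells were cultured 18 h, then dye-loaded 1 h at 37 C.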

[9] = target: Muscarinic acetylcholine receptor M1 (Homo sapiens) (UniProt P11229); assay: Cholinergic receptor muscarinic 1 (CHRM1) small molecule antagonists, cell-based qHTS assay (AID 1963588); also: nearly all actives have a fitted effect of over 40% in size
Muscarinic acetylcholine receptor M1 (Homo sapiens), sequence (P11229 whole entry, looked up): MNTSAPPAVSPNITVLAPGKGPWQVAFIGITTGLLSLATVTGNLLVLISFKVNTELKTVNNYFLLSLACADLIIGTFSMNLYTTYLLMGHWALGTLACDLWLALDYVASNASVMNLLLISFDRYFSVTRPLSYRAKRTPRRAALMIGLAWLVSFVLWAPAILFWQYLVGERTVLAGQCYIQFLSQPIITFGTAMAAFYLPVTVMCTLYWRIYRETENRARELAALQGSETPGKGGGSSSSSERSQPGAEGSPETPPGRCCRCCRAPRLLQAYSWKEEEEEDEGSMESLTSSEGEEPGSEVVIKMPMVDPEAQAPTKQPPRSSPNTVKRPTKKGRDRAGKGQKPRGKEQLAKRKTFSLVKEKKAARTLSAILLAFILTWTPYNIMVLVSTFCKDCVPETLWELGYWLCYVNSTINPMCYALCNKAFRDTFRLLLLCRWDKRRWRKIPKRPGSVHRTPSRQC
Outline: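 Compounds were tested at 15 concentrations in three independent runs. Dye-loaded CHRM1-CHO cells were exposed 5 min at room temperature before stimulation by acetylcholine added at 50nM. Intracellular calcium was read kinetically on FDSS for 3 min.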

[10] = target: Muscarinic acetylcholine receptor M1 (Homo sapiens) (UniProt P11229); assay: Cholinergic receptor muscarinic 1 (CHRM1) small molecule agonists, cell-based qHTS assay (AID 1963589); also: nearly all actives have a fitted effect of over 35% in size
Outline: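 Calcium flux read-out: kinetic fluorescence at 1 sec intervals after pin-tool compound addition to dye-loaded CHRM1-CHO cells (human M1). Agonist mode; 15 concentrations tested in triplicate independent runs.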

[11] = cAMP Responsive Elements (CRE) small molecule antagonists, cell-based qHTS assay (AID 1963591; active = well fitted inhibition curve with a large enough effect in the signal ratio in the repeat runs, not every such curve was filed as active; the % refers to the signal ratio)
Outline: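 HEK293T CRE-bla; 18 h preincubation; compound pin-transfer; NKH477 0.25 uM final, 3 h, 37 C; LiveBLAzer FRET substrate 2 h RT.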

[12] = target: Beta-2 adrenergic receptor (Homo sapiens) (UniProt P07550); assay: Adrenergic beta2 receptor (ADRB2) small molecule antagonists, cell-based qHTS assay (AID 1963592); also: series mostly up to about 92 µM; nearly all actives have a fitted effect of over 50% in size
Beta-2 adrenergic receptor (Homo sapiens), sequence (P07550 whole entry, looked up): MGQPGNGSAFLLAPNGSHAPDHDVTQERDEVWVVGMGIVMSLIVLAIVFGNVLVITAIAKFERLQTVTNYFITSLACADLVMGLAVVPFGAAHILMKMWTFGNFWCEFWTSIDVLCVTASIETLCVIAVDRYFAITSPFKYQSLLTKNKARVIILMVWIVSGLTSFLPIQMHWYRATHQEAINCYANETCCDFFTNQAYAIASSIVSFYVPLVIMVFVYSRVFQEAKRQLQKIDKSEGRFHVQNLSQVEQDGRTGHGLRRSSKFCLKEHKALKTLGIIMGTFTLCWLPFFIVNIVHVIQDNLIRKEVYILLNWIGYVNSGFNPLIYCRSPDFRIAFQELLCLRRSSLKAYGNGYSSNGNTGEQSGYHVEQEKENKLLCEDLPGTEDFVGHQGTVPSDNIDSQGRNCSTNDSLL
Outline: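 Assay format: CHO-ADRB2 cells, 18-20hr seeding at 37C/5% CO2, then compound plus 1nM isoproterenol agonist mix for 0.5hr RT. Homogeneous time-resolved fluorescence cAMP detection after 1hr, expressed as 665/615 nm ratio.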

[13] = target: D(2) dopamine receptor (Homo sapiens) (UniProt P14416); assay: Dopamine D2 receptor (DRD2) small molecule agonists, cell-based qHTS assay (AID 1963594); also: nearly all actives have a fitted effect of over 35% in size
D(2) dopamine receptor (Homo sapiens), sequence (P14416 whole entry, looked up): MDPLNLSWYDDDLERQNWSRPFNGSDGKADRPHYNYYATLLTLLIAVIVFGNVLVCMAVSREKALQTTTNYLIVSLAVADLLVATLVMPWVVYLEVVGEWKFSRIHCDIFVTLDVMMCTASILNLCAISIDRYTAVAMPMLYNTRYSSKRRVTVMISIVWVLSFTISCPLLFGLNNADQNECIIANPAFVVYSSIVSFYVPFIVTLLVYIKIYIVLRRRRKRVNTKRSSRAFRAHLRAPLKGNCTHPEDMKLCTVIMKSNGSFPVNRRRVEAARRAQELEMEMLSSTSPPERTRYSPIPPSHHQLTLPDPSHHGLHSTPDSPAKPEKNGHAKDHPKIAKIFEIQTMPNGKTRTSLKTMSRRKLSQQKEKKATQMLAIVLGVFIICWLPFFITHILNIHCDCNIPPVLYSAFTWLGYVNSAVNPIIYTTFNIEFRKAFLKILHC
Outline: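 cAMP accumulation in DRD2-HEK293 cells measured by HTRF after 1 h detection; compounds added 10 min before NKH477 (200nM […]) forskolin-analogue stimulation, 30 min at room temperature, with Ro20-1724 present at 0.1 mM final.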

[14] = target: D(2) dopamine receptor (Homo sapiens) (UniProt P14416); assay: Dopamine D2 receptor (DRD2) small molecule antagonists, cell-based qHTS assay (AID 1963595; active = well fitted inhibition curve with a large enough effect in the signal ratio in the repeat runs, with a control signal flat; the % refers to the signal ratio)
Outline: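 HEK293 cells stably expressing DRD2, preincubated with 0.1 mM Ro20-1724 and compounds 10 min, were stimulated with 200 nM NKH477 plus 12 nM quinpirole for 30 min at room temperature; cAMP measured by HTRF (665/620 nm).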

[15] = p53 small molecule agonists, cell-based qHTS assay with human liver microsomes: qHTS cell viability counter screen (AID 1963579); also: nearly all actives have a fitted effect of over 45% in size
Outline: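 Cytotoxicity counter screen: p53RE-bla, 4,000 cells/well; 5 h settle, 37 C/5% CO2; cpd + HLM 0.5 mg/mL + NADPH 0.5 mg/mL (final); 16 h, 37 C; CellTiter-Glo, 30 min RT, luminescence.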

[16] = p53 small molecule agonists, cell-based qHTS assay: qHTS cell viability counter screen (AID 1963581); also: nearly all actives have a fitted effect of over 45% in size
Outline: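 Cytotoxicity read-out: ATP-based luminescence (CellTiter-Glo, 30 min RT) measured in the same wells as the p53 reporter assay, HCT-116 p53RE-bla cells, 16 h compound exposure at 37 C.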

[17] = p53 small molecule agonists, cell-based qHTS assay (AID 1963582; active = well fitted activation curve with a large enough effect in the signal ratio in the repeat runs, not every such curve was filed as active; the % refers to the signal ratio)
Outline: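 Fluorescence intensity read-out of a beta-lactamase reporter under a p53 response element. Cells were exposed to DMSO-dissolved compounds for 16 h at 37 C, then developed with FRET substrate for 2 h at RT.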

[18] = cAMP Responsive Elements (CRE) small molecule agonists, cell-based qHTS assay (AID 1963590)
Outline: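 Beta-lactamase reporter readout: LiveBLAzer B/G FRET substrate, 2 h at room temperature, added after 3 h compound treatment of CRE-bla HEK 293T cells at 37 C/5% CO2.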

[19] = target: Beta-2 adrenergic receptor (Homo sapiens) (UniProt P07550); assay: Adrenergic beta2 receptor (ADRB2) small molecule agonists, cell-based qHTS assay (AID 1963593);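 also: CHO cells stably overexpressing human ADRB2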
Outline: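 CHO cells stably over-expressing ADRB2 were plated overnight at 37C, then dosed with compounds plus a stimulation mix containing 100uM IBMX and 25uM Ro-20-1724 for 0.5hr at room temperature. cAMP was measured by HTRF competition, 1hr.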

[20] = target: 5-hydroxytryptamine receptor 2A (Homo sapiens) (UniProt P28223); assay: 5-hydroxytryptamine receptor 2A (HTR2A) small molecule antagonists, cell-based qHTS assay (AID 1963586); also: nearly all actives have a fitted effect of over 45% in size
Outline: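 CHO cells stably expressing human HTR2A were plated for 18 h at 37 C, then loaded with calcium dye for 1 h. Compounds were preincubated 5 min at room temperature before DOI (4 nM solution) was added. Kinetic fluorescence was read for 3 min.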

Measured: Potency

CCCCCN(CCCCC)C(=O)C(CCC(=O)O)NC(=O)c1ccc(Cl)c(Cl)c1 (stereo not given)
not listed: [15] | [16] | [17] | [18] | [19] | [20]
inactive: all other assays above

CCN(CC)CCOC(=O)C1(c2ccccc2)CCCC1
not listed: [4] | [9] | [11] | [20]
inactive: all other assays above

Oc1ccc(Oc2ccccc2)cc1
not listed: [5] | [11] | [14] | [17]
inactive: all other assays above

CC(C)c1ccc2sc3ccccc3c(=O)c2c1
active: [2] 68.6 µM
not listed: [7] | [9] | [11] | [14] | [15] | [18] | [19]
inactive: all other assays above

O=C(O)CCNC(=O)c1ccccc1
not listed: [5] | [6] | [8] | [9] | [10] | [14] | [20]
inactive: all other assays above

CCCCCCCCCCCCCCCCCC(=O)OCCCCCCCCCCCCCC(C)C
not listed: [3] | [19]
inactive: all other assays above

CCCOc1ccccc1-c1nc2n[nH]nc2c(=O)[nH]1
inactive: [1] | [2] | [3] | [4] | [15] | [16] | [17] | [12]

CCCCOc1cc(C(=O)NCCN(CC)CC)c2ccccc2n1
not listed: [6] | [8] | [20]
inactive: all other assays above
